In the library only some 11% were active in any assay of this set; here they are far more common.
Tau fluor counter – counter-screen for tau fibril formation inhibitors; 280,000 tested, 0.93% active; Potency, µM (series often up to 57.7 µM), without a hit: at the top dose activity change, negative = decrease; tau K18 P301L Alexa594 fluorescence, heparin fibrillization; AID 1463; also: potency is read from the fitted curve at half-maximal effect; nearly all actives have a fitted effect of over 55% in size
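Human K18 P301L tau (15 uM unlabeled plus 0.24 uM Alexa 594-labeled, final) in 100 mM sodium acetate pH 7 was mixed with compound and 20 uM heparin and incubated 6 hr at 37 C.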
Sfp PPTase inh – Sfp phosphopantetheinyl transferase inhibition | AID 1490 | 310,000 tested, 3.5% active | Potency, µM, for the others: largest response in the series, negative = inhibition, hits mostly inhibitors | Biochemical Sfp PPTase activity, qHTS | Q9F4F7;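 also: the enzyme is Sfp with the accession as filed and its product quenches rhodamine fluorescence; potency is read from the fitted curve at half-maximal effect; 0% = enzyme reaction without inhibitor and -100% = no enzyme wells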
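Sfp 15 nM + cpd, 15 min RT; start w/ rhodamine-CoA 5 uM, BHQ-2-YbbR 12.5 uM (final); 50 mM Hepes pH 7.6, 10 mM MgCl2, 0.01% NP-40, 0.01% BSA; read 525/598 nm at 0 and 30 min.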
Tau ThT inhib – inhibitors of human tau fibril formation, thioflavin T binding. recombinant tau K18 P301L (four-repeat tau fragment), heparin-induced fibrillization, ThT fluorescence. Potency, µM (series often up to 57.4 µM), inactives show top-dose activity, negative = inhibition, usual class: inhibitors. 270,000 tested, 2.1% active; also: potency is read from the fitted curve at half-maximal effect; nearly all actives have a fitted effect of over 55% in size
Target sequence (P10636 561-689 P618L limits assumed): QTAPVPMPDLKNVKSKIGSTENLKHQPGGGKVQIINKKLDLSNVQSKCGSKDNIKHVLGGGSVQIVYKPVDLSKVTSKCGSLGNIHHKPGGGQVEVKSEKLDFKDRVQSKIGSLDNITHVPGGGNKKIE
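In this qHTS, human K18 P301L tau is incubated with compound and heparin for 6 hr at 37 C, and Thioflavin T fluorescence then reports fibril load.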
FBPA coupling cs – inhibits coupling enzyme system, counter-screen for aldolase hits; coupling enzyme system counterscreen, AmpLite Red fluorescence; activity change, negative = inhibition, % at 58.2 µM, hits read low; 290,000 tested, 0.67% active; in the data active = activity change below about -30%
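Compounds tested against the coupling enzymes alone at 57.5 uM final; readout was AmpLite Red fluorescence (525/598 nm) after 20 min at RT.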
G9a inh – blocks human histone lysine methyltransferase G9a | Q96KQ7 | 350,000 tested, 8.8% active | AID 504332 | G9a H3K9 monomethylation, AlphaScreen, 2 h | Potency, µM (highest dose often 102 µM), for the others: top-dose activity, negative = inhibition, most hits filed as inhibitors; also: potency is read from the fitted curve at half-maximal effect; nearly all actives have a fitted effect of over 75% in size
Target sequence (Q96KQ7 913-1193 limits assumed): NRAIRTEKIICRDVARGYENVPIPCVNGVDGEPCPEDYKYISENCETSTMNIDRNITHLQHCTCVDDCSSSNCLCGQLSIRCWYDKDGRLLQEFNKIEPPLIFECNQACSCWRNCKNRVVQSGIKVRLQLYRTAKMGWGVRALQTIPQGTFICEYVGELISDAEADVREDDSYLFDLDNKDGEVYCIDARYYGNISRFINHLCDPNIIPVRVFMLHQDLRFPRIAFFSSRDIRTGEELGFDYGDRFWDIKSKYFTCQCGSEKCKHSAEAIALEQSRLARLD
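Quantitative HTS format: methyltransferase activity on a biotin-tagged H3K9 peptide is measured by AlphaScreen, using a rabbit anti-monomethyl-H3K9 antibody with streptavidin donor and anti-IgG acceptor beads. Final levels are 20 nM enzyme, 500 nM peptide, 20 uM SAM; 2 h RT.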
Tau FP inhib – inhibitors of human tau fibril formation. K18 P301L tau heparin fibrillization, Alexa594 FP, 6 h. Potency, µM (highest dose often 57.7 µM), inactives show at the top dose activity, negative = inhibition, usual class: inhibitors. 280,000 tested, 0.39% active. P10636; also: potency is read from the fitted curve at half-maximal effect; nearly all actives have a fitted effect of over 55% in size
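FP of Alexa 594-tau after heparin (20 uM) induction. Substrate: human K18 P301L, 15 uM unlabeled, 0.24 uM labeled. Buffer 100 mM sodium acetate pH 7. 6 hr, 37 C.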
Numbers without * were called inactive; ? = inconclusive; / = no result given; ! = a repeat was not active; [ ] = remark or other dose. Unless noted, calls follow the shape of the dose curve; as a rule, active = well fitted curve in the direction sought with a large enough effect; inconclusive = small, poorly fitted or top-dose-only effect, or another doubt; inactive = no such curve, though single readings can be large; an effect the other way counts as inactive or inconclusive. Unless noted, % is scaled to controls: 0 for no effect and ±100 for the full control effect.

SMILES	Tau fluor counter	Sfp PPTase inh	Tau ThT inhib	FBPA coupling cs	G9a inh	Tau FP inhib
COc1ccc(Br)cc1CNC(=O)CCCn1c(=O)c2cccn2c2ccccc21	10%	/	?	/	-6%[59 µM]	-11%
O=C(c1ccco1)N(Cc1cccnc1)c1nc2ccc(F)cc2s1	-13%	/	-3%	/	-3%[59 µM]	4%
O=C(CCC(=O)N1CCN(c2ccc(O)cc2)CC1)c1cccs1	-8%	25µM*	?	-10	13µM*	1%
NNc1cc([N+](=O)[O-])cc2c1C(=O)N(Cc1ccccc1)S2=O (stereo not given)	-26%	22µM*	25µM*	-16	2.8µM*	?
CCC(NC(=O)NNC(N)=S)(C(F)(F)F)C(F)(F)F	-13%	45µM*	-16%	2	?	-9%
CC1Cn2c(C(=O)NCc3cccc(Br)c3)cc3cccc(c32)S1 (stereo not given)	?	/	-5%	/	29%[59 µM]	?
C=CCn1c(C)cc(C(=O)COC(=O)c2ccc(N)c([N+](=O)[O-])c2)c1C	25µM*[quencher]	7%	?	-1	?	-9%
N#Cc1ccc(C(=O)NCC(c2ccco2)N2CCCC2)cc1 (stereo not given)	-1%	19%	-11%	0	?	5%
Cc1ccc(S(=O)(=O)NCC(=O)N(CC(=O)NCC2CCCO2)Cc2ccco2)cc1 (stereo not given)	-18%	-9%	?	4	32µM*	-14%
CN(C)/C=N/c1ncn(-c2ncc(C(F)(F)F)cc2Cl)n1	3%	13%	2%	0	6%	3%
O=C(Nc1ccc(F)cc1)C(=O)c1c(O)[nH]c2ccc([N+](=O)[O-])cc12	-27%	?	16µM*	-23	32µM*	2%
COc1ccc(NC(=O)C2CC(=O)N(c3ccccc3C)C2)c(OC)c1 (stereo not given)	/	?	/	0	11%	/
COc1cc(NC(=O)CSc2ncnc3sc4c(c23)CCC(C)C4)c(C(=O)O)cc1OC (stereo not given)	/	45µM*	/	3	20µM*	/
CCOc1ccc(NC(=S)NC(=O)c2c(Br)cnn2C)c([N+](=O)[O-])c1	?	-6%	?	0	28µM*	10%
COC(=O)c1cc(O)cc(OC)c1C(=O)c1c(O)cc(C)cc1O	-2%	17%	-1%	5	21%[12.7 µM]	2%
COc1ccc(NC(=O)CSc2nnc(C)c3ccccc23)cc1	/	0%	/	/	50µM*	/
C/C(=N/NC(=O)c1cc2ccccc2cc1O)C1C(=O)c2ccccc2C1=O	14µM*[quencher]	0%	2.5µM*	5	40µM*	-1%
N#Cc1c(-c2ccccc2)cc(-c2ccccc2)nc1SCC(O)CS(=O)(=O)Cc1ccccc1 (stereo not given)	?	/	?	/	4.5µM*	?
O=C(NCc1ccccn1)c1ccc(=O)oc1	-8%	89µM*	-13%	1	3.2µM*	-8%
O=C(O)c1c(-c2ccccc2)oc2ccc(OCc3ccc(Cl)c(Cl)c3)cc12	-17%	/	?	/	-17%[59 µM]	-1%
O=C(Nc1ccccc1F)c1nc(SCc2ccccc2F)ncc1Cl	-26%	/	-3%	/	51%[59 µM]	?
CCOc1ccc(CNc2ccc3c(c2)ncn3C(C)(C)C)cc1	/	-1%	/	-2	79µM*	/
CCCCCCCCCCCCCCCC[N+](C)(C)CC	/	79µM*	/	/	14µM*!	/
COC(=O)c1ccc(NC(=O)C2CCN(C(=O)c3ccc(F)cc3)CC2)cc1	-6%	/	0%	/	-1%[59 µM]	-10%
COc1ccc(-n2c(COc3ccc(C)cc3)nnc2SCC(N)=O)cc1	-12%	7%	-18%	-4	32µM*	-1%
SMILES	Tau fluor counter	Sfp PPTase inh	Tau ThT inhib	FBPA coupling cs	G9a inh	Tau FP inhib
O=C(NCC(c1ccco1)S(=O)(=O)c1cccs1)c1ccccc1F (stereo not given)	-6%	/	-9%	/	8%[59 µM]	-11%
Cc1ccc(S(=O)(=O)N/N=C/c2ccc(O)cc2O)cc1[N+](=O)[O-]	?	50µM*	?	16	45µM*	4%
O=C(Cc1ccc([N+](=O)[O-])cc1)c1c(O)cc(O)cc1O	?	13%	?	1	50µM*	-3%
Cc1oc(-c2ccccc2F)nc1CSc1nnc(C)n2c1cc1occc12	-14%	/	-11%	/	-2%[59 µM]	-5%
CC1(C(=O)NC2CCCCC2)Cc2ccccc2C(=O)N1Cc1ccc(Cl)cc1 (stereo not given)	-1%	/	0%	/	7%[59 µM]	-5%
CCc1ccc(CNC(=O)c2cccc(-n3c(C)nc4cccnc43)c2)cc1	2%	/	9%	/	-5%[59 µM]	0%
O=c1c2ccccc2cnn1Cc1n[nH]c(=S)n1C1CC2CCC1C2 (stereo not given)	-3%	1%	-4%	2	-132%[59 µM]	-3%
CCS(=O)(=O)c1cccc(C(=O)N2CCN(c3nc4c(C)ccc(Cl)c4s3)CC2)c1	-14%	/	-18%	/	-18%[59 µM]	2%
COc1ccc(-c2nc3cnccn3c2Nc2ccc(C)cc2)cc1	?	14%	?	-1	3%[59 µM]	4%
Cc1nn(CCCC(=O)Nc2cc(Oc3ccccc3)cc([N+](=O)[O-])c2)c(C)c1[N+](=O)[O-]	10µM*[quencher]	11%	-3%	0	-15%	7%
Cc1ccc(CNC(=O)c2cc3c(-c4ccc(Cl)cc4)nn(C)c3s2)o1	-29%	?	-9%	-2	50µM*	1%
CC(=O)Nc1cccc(/C(C)=N/NS(=O)(=O)c2ccc(C)cc2)c1	-1%	-4%	2%	3	50µM*	-4%
O=[N+]([O-])c1cc(S(=O)(=O)N2CCCC2)ccc1N/N=C/c1cccs1	-20%	-1%	-15%	1	?	5%
Cc1nc(NS(=O)(=O)c2cccs2)c2c3c(sc2n1)CCC3	6%	-5%	3%	15	79µM*	3%
Cc1ccc(OCC(=O)NCC(=O)OCc2cc(=O)n3nc(C(C)C)sc3n2)cc1	0%	/	-6%	/	16%[59 µM]	-3%
Cc1cccc(Oc2cc(NC(=O)c3ccccc3)cc([N+](=O)[O-])c2)c1	7.1µM*[quencher]	39%	0%	-8	?	-9%
COCCNC(=S)N(CCc1c(C)[nH]c2ccc(OC)cc12)Cc1ccco1	/	7%	/	-5	50µM*	/
CCN(CCO)c1ncnc2c1sc1nc(C(C)C)c3c(c12)CC(C)(C)OC3	-14%	13%	-9%	-8	-16%[59 µM]	-1%
Cc1ccc(NC(=O)/C=C/c2ccco2)cc1F	-30%	/	?	/	13µM*	?
CCN(CC)Cc1ccc(Nc2ccnc3cc(Cl)ccc23)cc1O	-19%	-11%	-8%	-1	-33%[2.33 µM]	-10%
Cc1ccc(NC(=O)CSc2nnc(-c3cnccn3)n2Cc2ccco2)cc1	-10%	20µM*	-7%	5	-32%[12.7 µM]	-4%
